Data reported in PubChem BioAssay (NCATS).
Where “and” joins values, the source holds several entries; their conditions need not be identical. Equal entries are not always repeated. Unmarked numbers belong to inactive results. Inconclusive results are not listed. Where a structure was tested more than once in an assay, its records may differ in their call. Calls of active or inactive are those of the source. Unless noted, calls come from the whole dose curve; as a rule, active = well fitted curve in the direction sought with a large enough effect; inconclusive = small, poorly fitted or top-dose-only effect, or another doubt; inactive = no such curve, though single readings can be large; an effect the other way counts as inactive or inconclusive.

How the values were obtained:
JEG-3 = experiment: Primary qHTS to identify gynecologic anti-cancer compounds using libraries of approved drugs and bioactive compounds (AID 1345084); conditions: Gynecologic cancer cell panel viability, ATPlite luminescence, 48 h; series mostly up to 57.5 µM; note: nearly all actives have a fitted effect of over 55% in size; note: potency is the fitted concentration of half-maximal effect
Method in brief: (§1)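 Cells, 1,000 per well, were allowed to settle for 16 h at 37 C before compound addition. Five concentrations were tested for 48 h, and viability was read by ATPlite luminescence after 15 min at room temperature.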

OV90 = experiment: as above; conditions: Gynecologic cancer cell panel viability, ATPlite luminescence, 48 h; series mostly up to 57.5 µM
Method in brief: as §1

PA-1 = experiment: as above; conditions: Gynecologic cancer cell panel viability, ATPlite luminescence, 48 h; series mostly up to 57.5 µM
Method in brief: as §1

[1] = qHTS assay to identify inhibitors of the type 1 interferon - major histocompatibility complex class I in skeletal muscle: Counter screen cell viability and HiBit confirmation (AID 1347412); conditions: iHSKM muscle cells + IFN-b, HiBiT or CellTiter-Glo, 24 h; for activity change, negative = inhibition: at 45.9 µM (top of the series); note: potency is the fitted concentration of half-maximal effect; for activity change, negative = inhibition: % is set by controls: 0 for no effect and ±100 for the full control effect; for all read-outs here: nearly all actives have a fitted effect of over 60% in size
Method in brief: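 Duplicate plates, pinned identically: one read for HiBiT-tagged endogenous HLA-B luminescence, the other for ATP-content viability via CellTiter Glo. Cells were genome-engineered human myoblasts given 4 ng/ml IFN-b; compounds 12-pt, 1:3 from 46 uM final; 24 hr exposure.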

[2] = Drug repurposing screens with cells derived from glioblastoma tumor samples (AID 1345199); conditions: GBM patient neurospheres viability, ATP luminescence, 48 h; note: nearly all actives have a fitted effect of over 40% in size; note: potency is the fitted concentration of half-maximal effect; for activity, negative = cell killing: % is set by controls: 0 for no effect and ±100 for the full control effect
Method in brief: (§2)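 Four patient lines of CD133+ GBM neurospheres were screened at several concentrations; hits were retested in those lines plus three slower-growing GBM lines, using 48-hour treatment and ATP-based viability.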

[3] = molecular target: Nuclear receptor subfamily 1 group I member 2 (Rattus norvegicus) (UniProt Q9R1A7); experiment: qHTS assay for small molecule activators of the rat pregnane X receptor (rPXR) signaling pathway (AID 651751; call rule not given here; note: 0% is about no effect); conditions: rPXR reporter cells, luciferase (One-Glo), 24 h
Chain of Nuclear receptor subfamily 1 group I member 2 (Rattus norvegicus) (Q9R1A7 whole entry, looked up): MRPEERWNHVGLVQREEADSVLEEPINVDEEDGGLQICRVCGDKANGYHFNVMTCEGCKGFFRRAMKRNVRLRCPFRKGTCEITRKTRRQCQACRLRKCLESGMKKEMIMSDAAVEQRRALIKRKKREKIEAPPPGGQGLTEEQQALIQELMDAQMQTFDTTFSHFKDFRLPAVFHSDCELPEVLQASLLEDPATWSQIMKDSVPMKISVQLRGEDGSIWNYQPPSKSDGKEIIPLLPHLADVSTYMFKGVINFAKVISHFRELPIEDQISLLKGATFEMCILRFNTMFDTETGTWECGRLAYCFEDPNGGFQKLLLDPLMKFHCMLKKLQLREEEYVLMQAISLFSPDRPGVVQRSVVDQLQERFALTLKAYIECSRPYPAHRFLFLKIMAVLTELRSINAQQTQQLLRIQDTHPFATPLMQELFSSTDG

HeLa = experiment: Primary qHTS to identify gynecologic anti-cancer compounds using libraries of approved drugs and bioactive compounds (AID 1345084); conditions: Gynecologic cancer cell panel viability, ATPlite luminescence, 48 h; series mostly up to 57.5 µM; note: nearly all actives have a fitted effect of over 55% in size; note: potency is the fitted concentration of half-maximal effect
Method in brief: as §1

SKOV3 = experiment: as above; conditions: Gynecologic cancer cell panel viability, ATPlite luminescence, 48 h; series mostly up to 57.5 µM
Method in brief: as §1

Tov-21-G = experiment: as above; conditions: Gynecologic cancer cell panel viability, ATPlite luminescence, 48 h; series mostly up to 57.5 µM
Method in brief: as §1

Tov112D = experiment: as above; conditions: Gynecologic cancer cell panel viability, ATPlite luminescence, 48 h; series mostly up to 57.5 µM
Method in brief: as §1

astro = experiment: Drug repurposing screens with cells derived from glioblastoma tumor samples (AID 1345199); conditions: viability, ATP luminescence, 48 h; series mostly up to 45.9 µM; note: nearly all actives have a fitted effect of over 40% in size; note: potency is the fitted concentration of half-maximal effect; for activity, negative = cell killing: % is set by controls: 0 for no effect and ±100 for the full control effect
Method in brief: as §2

[4] = at 45.9 µM (top of the series), tumour line B
[5] = at 45.9 µM (top of the series), tumour line D
[6] = at 46 µM (top of the series), tumour line A
[7] = at 46.1 µM (top of the series), tumour line C

For CCN(CC)CCCCNc1ncc2cc(-c3c(Cl)cccc3Cl)c(NC(=O)NC(C)(C)C)nc2n1, the Potency (JEG-3) was “inactive”, the Potency (OV90) was 7.94 µM (active) and the Potency (PA-1) was 0.631 µM (active).
In the case of CCOC(=O)N1CCN(/[N+]([O-])=N/Oc2ccc([N+](=O)[O-])cc2[N+](=O)[O-])CC1, the Potency ([1]; HiBiT) is reported as 6.25 µM (active) and the activity change, negative = inhibition ([1]; Viability) is reported as 17.2%.
With C=CCN1C(=O)C(CC(C)C)NC1=S (stereo not drawn) the activity, negative = cell killing [2, 4] was -28.5% and -13.5%, the activity, negative = cell killing [2, 5] was -8.69% and -21.9% and the activity, negative = cell killing [2, 6] was -6.38% and -35.5%. The activity, negative = cell killing [2, 7] was -6.48% and -20.2%.
Compound CN(C)CCC(c1ccc(Cl)cc1)c1ccccn1 (stereo not drawn) has a max response [3] of 3.17%.
CO/N=C(\C(=O)N[C@@H]1C(=O)N2C(C(=O)O)=C(COC(C)=O)CS[C@H]12)c1csc(N)n1 (stereo in doubt) showed an activity, negative = cell killing [2, 4] of -12.2%, an activity, negative = cell killing [2, 5] of 9.74% and an activity, negative = cell killing [2, 6] of -20.5%. The activity, negative = cell killing [2, 7] was -2.27%.
Compound C=C(Nc1ccc(OCC)cc1)Nc1ccc(OCC)cc1 has an activity, negative = cell killing [2, 5] of -18.8% and an activity, negative = cell killing [2, 7] of -12.9%.
OCC1O[C@H]([S-])[C@H](O)[C@@H](O)[C@@H]1O.[Au+] (stereo partly drawn) showed an activity change, negative = inhibition ([1]; Viability) of -5.66%.
For Cc1nc2ccccc2n1Cc1ccc(Cl)cc1, the Potency (HeLa) was “inactive”, the Potency (JEG-3) was “inactive” and the Potency (OV90) was 8.91 µM (active). The Potency (SKOV3) was 3.98 µM (active), the Potency (Tov-21-G) was “inactive” and the Potency (Tov112D) was “inactive”. The Potency (astro) was 3.16 µM (active).
Work on CCOC(=O)C1=C(C)NC(C)=C(C(=O)OCC)C1c1c(F)c(F)c(F)c(F)c1F yielded an activity change, negative = inhibition ([1]; HiBiT) of -2.44% and an activity change, negative = inhibition ([1]; Viability) of 9.02%.
With O=C(O)[C@H](O)[C@@H](O)[C@H](O)[C@H](O)CO the activity, negative = cell killing [2, 4] was -3.35% and -2.21%, the activity, negative = cell killing [2, 5] was -11.3% and 8.58% and the activity, negative = cell killing [2, 6] was -25.5% and -7.46%. For the same compound, the activity, negative = cell killing [2, 7] was 0.0662% and -1.71% and the Potency (astro) was “inactive”.
In the case of O=C1C(SCCO)=C(SCCO)C(=O)c2ccccc21, the Potency ([1]; HiBiT) is reported as 2.79 µM (active) and the Potency ([1]; Viability) is reported as 4.97 µM (active).
In the case of O=C(Nc1ccncc1)c1cc([N+](=O)[O-])ccc1Cl, the Potency ([1]; HiBiT) is reported as 15.7 µM (active) and the activity change, negative = inhibition ([1]; Viability) is reported as -27.4%.
In the case of N#C/C(=C\c1ccc(-c2cc(Cl)ccc2Cl)o1)C(=O)Nc1cccc2ncccc12, the activity change, negative = inhibition ([1]; Viability) is reported as -18.8%.
In the case of O=[N+]([O-])c1ccc2c(c1)S(=O)(=O)C=C2, the Potency ([1]; HiBiT) is reported as 1.76 µM (active).
For O=c1cc(-c2ccccc2)oc2ccccc12, the Potency (HeLa) was 15.8 µM (active) and the Potency (SKOV3) was 31.6 µM (active).
For CC[C@H]1OC(=O)[C@H](C)C(=O)[C@H](C)[C@@H](O[C@@H]2O[C@H](C)C[C@H](N(C)C)[C@H]2O)[C@](C)(OC)C[C@@H](C)C(=O)[C@H](C)[C@H]2N(CCCCn3cnc(-c4cccnc4)c3)C(=O)O[C@]12C, the activity, negative = cell killing [2, 4] was -5.03%, the activity, negative = cell killing [2, 5] was 5.49% and the activity, negative = cell killing [2, 6] was -23.7%. The activity, negative = cell killing [2, 7] was 5.5% and the Potency (astro) was “inactive”.
O=C(Nc1ccccc1)c1cc([N+](=O)[O-])ccc1Cl showed a max response [3] of -1.59%.
Compound CCCCC[C@H](O)/C=C/[C@@H]1[C@@H](C/C=C\CCCC(=O)O)[C@@H](O)C[C@H]1O has an activity, negative = cell killing ([2]; at 20 µM (top of the series), tumour line C) of -5.83%, an activity, negative = cell killing ([2]; at 21.2 µM (top of the series), tumour line B) of 0.321% and an activity, negative = cell killing ([2]; at 21.2 µM (top of the series), tumour line D) of -15.4%. For the same compound, the activity, negative = cell killing [2, 4] was 1.47%, the activity, negative = cell killing [2, 5] was -6.45% and the activity, negative = cell killing [2, 6] was -9.88%. For the same compound, the activity, negative = cell killing [2, 7] was -1.95% and the Potency (astro) was “inactive”.
CN1[C@@H](CC(=O)c2ccccc2)CCC[C@H]1C[C@H](O)c1ccccc1 gave an activity, negative = cell killing [2, 4] of -7.77%, an activity, negative = cell killing [2, 5] of -23.7% and an activity, negative = cell killing [2, 7] of 11.9%. The Potency ([2]; tumour line A) was 10 µM (active) and the Potency (astro) was “inactive”.
In the case of COc1ccc(/C=C2\COc3ccc(C)cc3C2=O)cc1O, the Potency ([1]; HiBiT) is reported as 14 µM (active) and the activity change, negative = inhibition ([1]; Viability) is reported as -21.6%.
With Cc1ccc(S(=O)(=O)/C=C/C#N)cc1 the Potency ([1]; HiBiT) was 5.57 µM (active) and the Potency ([1]; Viability) was 17.6 µM (active).
O=S(=O)(c1cccc2c(I)cccc12)N1CCCNCC1 gave an activity change, negative = inhibition ([1]; HiBiT) of -4.28% and an activity change, negative = inhibition ([1]; Viability) of -12.4%.
O=C(O)/C=C/C(O)c1ccc(Cl)cc1 (stereo not drawn) gave an activity, negative = cell killing [2, 4] of 1.63%, an activity, negative = cell killing [2, 5] of 7.64% and an activity, negative = cell killing [2, 6] of -31.6%. The activity, negative = cell killing [2, 7] was 1.95%.
In the case of CC1(C)C[C@@H]1C(=O)N/C(=C\CCCCSC[C@H](N)C(=O)O)C(=O)O, the activity, negative = cell killing [2, 4] is reported as -13% and -12.1%, the activity, negative = cell killing [2, 5] is reported as 1.02% and -4.66% and the activity, negative = cell killing [2, 6] is reported as -10.2% and -10.8%. The activity, negative = cell killing [2, 7] was -10.6% and -17.9%.
Work on C=CC(N)CCC(=O)O (stereo not drawn) yielded an activity, negative = cell killing [2, 4] of -2.82%, an activity, negative = cell killing [2, 5] of -18.8% and an activity, negative = cell killing [2, 6] of -11.6%. The activity, negative = cell killing [2, 7] was -7.65% and the Potency (astro) was “inactive”.
For CC(C)Cc1ccc([C@H](C)C(=O)O)cc1, the activity, negative = cell killing [2, 4] was 4.71%, the activity, negative = cell killing [2, 5] was 0.88% and the activity, negative = cell killing [2, 6] was -14%. It also gave an activity, negative = cell killing [2, 7] of 8.55%.
Oc1ccccc1O gave a max response [3] of 2.32%.
With COc1cc(/C=C/C(=O)CC(=O)/C=C/c2ccc(O)c(OC)c2)ccc1O the activity, negative = cell killing [2, 4] was -25.8%, the activity, negative = cell killing [2, 5] was -25.7% and the activity, negative = cell killing [2, 7] was -20.1%. The Potency ([2]; tumour line A) was 12.6 µM (active).
With CC(C)(C)c1ccc(S(=O)(=O)/C=C/C#N)cc1 the Potency ([1]; HiBiT) was 2.79 µM (active) and the Potency ([1]; Viability) was 11.1 µM (active).
